This note sets out measurements from PubChem BioAssay AID463173 (ICCB-Longwood Screening Facility, Harvard Medical School, 2010).

SMILES strings stand for the structures. Hit rate of the full screen: of about 52,000 compounds, about 4,300 (8.3%) were called active. Only a selection was taken, and actives are over-represented in it overall. A number with no mark means an inactive call. Cut-off read from the data, not from the text of the source: active = survival mostly below about 52% (no sharp cut-off); inactive = mostly above about 56%.

This experiment relates to DeltatarO mutant. The experiment is described as follows: growth inhibition of S. aureus wild type versus tarO mutant, primary screen, teichoic acid synthesis inhibitors, RN4220, OD600 (AID 463173). To be noted: OD600, 18 h, stronger effect = lower value, screened at 18.75 µg/mL (by protocol).
On to `Cc1ccc(-n2ncc3c(Nc4ccc5c(c4)OCCO5)ncnc32)cc1Cl`, for which the survival was 117%.
For `CC(=O)c1cccc(NS(=O)(=O)c2cccc(S(=O)(=O)c3ccc(Br)cc3)c2)c1`, the survival is 55%.
Regarding `CC(=O)N1c2ccccc2C(C)(c2ccc(C)cc2)CC1(C)C` (configuration not stated), the survival was -4% (active).
For `Cc1ccc(Cl)cc1NC(=O)CCC(=O)N1CC(C)Sc2ccccc21` (configuration not stated), the survival is 44% (active).
`FC(F)(F)c1cccc(-c2nnn3c2nc(NC2CCCCC2)c2ccccc23)c1`: the survival is 13% (active).
On to `O=C(Nc1ccc(OC(F)(F)F)cc1)C(NS(=O)(=O)c1cccc2nsnc12)c1ccccc1` (configuration not stated), for which the survival was 56%.
Consider `O=C1Nc2ccccc2N(O)N1c1ccccc1Cl`, for which the survival is 90%.
Next, `Cc1ccc(CNC(=O)CCCCn2c(=O)c3ccccc3n(Cc3ccc(C)cc3)c2=O)cc1`: 67%.
As for `CC(Sc1nc(-c2ccccc2)cc(C(F)(F)F)n1)C(=O)NN1CCCCC1` (configuration not stated), the survival is 72%.
`O=C(NCCc1nc2ccccc2n1CCOc1ccc(Cl)cc1)C1CCCCC1`: the survival was 36% (active).
As for `COc1ccc(CC(=O)Nc2sc3c(c2C(=O)Nc2c(C)cccc2C)CCCCC3)cc1`, the survival was 47% (active).
As for `Cc1ccc(Cl)cc1NC(=O)Cn1c(=O)n(CCC(=O)N2CCc3ccccc3C2)c(=O)c2ccccc21`, the survival is 102%.
As to `O=C(NCCCc1ccccc1)C1CCN(C(=O)N2CCOc3ccc(Cl)cc32)CC1`, the survival is 46% (active).
For the molecule `COc1ccc(-c2cc(C(F)(F)F)nc(SCC(=O)NCC(C)C)n2)cc1OC`, the survival was 137%.
In the case of `Cc1nc2c(-c3ccc(F)cc3)c(C)nn2c(C)c1CCC(=O)NCc1ccc(F)cc1`, the survival was 78%.
For `Cc1cccc(NC(=O)Cn2nc(C)c3nn(-c4ccc(Cl)cc4)c(C)c3c2=O)c1C`, the survival is 94%.
Take `CCOC(=O)c1cc2c(ccn2C)n1Cc1ccc(OC(F)(F)F)cc1`: the survival was 96%.
Regarding `COc1ccccc1CNC(=O)CCC1N=C2c3ccccc3N=C(SCc3ccc(C)cc3)N2C1=O` (configuration not stated), the survival was 112%.
Next, `CC1=C(C(=O)Nc2ccccc2C)C(c2cccnc2)n2nc(SCc3ccccc3F)nc2N1` (configuration not stated): 60%.
Next, `O=C(NCCc1ccc(Cl)cc1)c1ccc2nc(CCc3ccccc3)oc2c1`: 75%; `Cc1ccc(-c2cc(-c3ccccc3)nc(N3CCCC3)n2)cc1`: 115%; `O=C(NCC(c1ccccc1)c1ccccc1)c1nn(-c2ccccc2F)nc1CO`: 104%.
Next, `CCOc1ccc(-c2cc(CCCC(=O)NCCc3ccc(OC)c(OC)c3)no2)cc1`: 91%; `CCc1ccc(CNC(=O)c2sc3ncccc3c2-n2c(C)ccc2C)cc1`: 0% (active); `Cc1ccc(CNC(=O)CN(c2ccc(Cl)cc2Cl)S(=O)(=O)c2ccccc2)cc1`: 47%.
On to `Cc1coc2cc3oc(=O)c(CCC(=O)NCc4ccc(Cl)cc4)c(C)c3cc12`, for which the survival was 69%.
Take `Nc1ccc(N2CCN(c3ncc(C(F)(F)F)cc3Cl)CC2)c(C(F)(F)F)c1`: the survival was -5% (active).
Next, `CC(C)n1c(=O)c2oc3ccccc3c2n(CC(=O)Nc2ccccc2Cl)c1=O`: 60%; `Cc1ccc(-c2nnc(SCC(=O)N3CCc4ccccc43)o2)cc1`: 95%.
For the molecule `CCCCNC(=O)c1ccc2c(c1)N(CC)C(=O)c1ccccc1S2`, the survival was 102%.
For `CCOc1ccc(N2CC(c3nc4ccccc4n3CCOc3ccc(OC)cc3)CC2=O)cc1` (configuration not stated), the survival was 47% (active).
`COc1ccc(NC(=O)CN(c2cccc(C)c2C)S(=O)(=O)c2ccccc2)cc1OC`: the survival was 61%.
For `CCn1c(SCC(N)=O)nc2ccccc2c1=O`, the survival was 102%.
As for `O=C(Cn1c(-c2cccs2)cc2cc(F)ccc21)N1CCN(c2ccccc2)CC1`, the survival was 71%.
Next, `CCC(=O)N1c2ccccc2CC1C(=O)NCCN1CCN(c2cc(Cl)ccc2C)CC1` (configuration not stated): 52% (active); `Cc1cn(S(=O)(=O)c2ccc(F)c(Cl)c2)cn1`: 91%; `CC(=O)Nc1ccc(S(=O)(=O)N2CCC(c3ccncc3)CC2)cc1`: -5% (active).
`CN(C)CCCNc1cn[nH]c(=O)c1Cl`: the survival was 93%.
In the case of `Cc1cccc(NC(=O)c2sc3nc(N4CCOCC4)c4c(c3c2N)CC(C)(C)OC4)c1`, the survival was 91%.
Next, `CC(NC(=O)c1ccc2c(c1)CCN2S(=O)(=O)c1ccccc1)c1ccccc1` (configuration not stated): 37% (active); `O=C(c1ccccc1)N1CCCC(c2nc3c(nnn3Cc3ccc(F)cc3F)c(=O)[nH]2)C1` (configuration not stated): 101%; `Cc1ccc(S(=O)(=O)c2nc(-c3ccc(F)cc3)oc2SCC(=O)NC2CCCCC2)cc1`: 149%.
For `CCCOc1ccc(C2c3c(-c4c(C)cc(C)cc4O)n[nH]c3C(=O)N2CCO)cc1` (configuration not stated), the survival is 73%.
With `O=C1CCN(Cc2ccccc2)C(=S)N1`, the survival is 49% (active).
As for `COc1ccc(-c2noc(-c3ccc(N4CCCC4)c([N+](=O)[O-])c3)n2)cc1`, the survival was 108%.
Next, `O=C(Cn1c(=O)c2ccccc2n(CC(=O)Nc2ccc(F)cc2F)c1=O)NCCc1ccccc1`: 81%; `Cc1ccc(C)c2sc(NC(=O)c3ccc(S(=O)(=O)N4CCCC4)cc3)nc12`: 25% (active).
Take `O=C(CN1CCCC1)N1c2ccccc2Sc2ccccc21`: the survival is 88%.
`Cc1ccc2oc(C(=O)Nc3nnc(CC(C)C)s3)cc(=O)c2c1`: the survival is 63%.
With `Cc1ccc(NC(=O)CSc2ccc(-c3sc(-c4ccccc4)nc3C)nn2)cc1F`, the survival is 25% (active).
Turning to `COc1ccccc1CNC(=O)CCC1N=C2c3ccccc3N=C(SCC(=O)NCCc3ccccc3)N2C1=O` (configuration not stated), the survival was 131%.
For the molecule `COc1ccc2oc(-c3ccc(C)c(NC(=O)c4sc5ccccc5c4Cl)c3)nc2c1`, the survival is 48% (active).
Regarding `CCCCc1c(C)[nH]c2ccccc2c1=O`, the survival is 83%.
Next, `COc1ccc(CNC(=O)C(CC(C)C)NS(=O)(=O)c2ccc3c(c2)CCN3C(C)=O)cc1` (configuration not stated): 92%; `CC(C)c1ccc(NC(=O)c2ccc(F)c(S(=O)(=O)N3CCCC3)c2)cc1`: 74%; `Cn1c(=O)c(=O)n(C)c2cc(S(=O)(=O)CCC(=O)Nc3ccc(F)cc3)ccc21`: 83%.
Consider `CC(=NC1CC1)C1=C(O)c2ccccc2C1=O`, for which the survival is 92%.
In the case of `COc1ccc(NC(=O)Cn2cnc3c(oc4ccccc43)c2=O)cc1OC`, the survival was 79%.
On to `Cc1ccc(Cl)cc1Nc1nn2c(=O)c3ccc(C(=O)NC(C)c4ccccc4)cc3nc2s1` (configuration not stated), for which the survival was 105%.
As for `Cc1ccc(C)c(Nc2nn3c(=O)c4ccc(C(=O)NCc5ccccc5)cc4nc3s2)c1`, the survival was 55%.
Next, `O=C(NCc1cccs1)c1ccc(CSc2nc3ccncc3n2Cc2ccccc2)cc1`: 110%.
Next, `O=C(NCCC1=CCCCC1)c1ccc2c(c1)N(Cc1cccc(Cl)c1)C(=O)c1ccccc1S2=O` (configuration not stated): 37% (active); `COc1cccc(-n2c(SCC(=O)Nc3cccc(Cl)c3)nc3c(oc4ccccc43)c2=O)c1`: 85%; `CCc1ccc(Cn2c(CNS(=O)(=O)c3ccc(Cl)s3)nc3cccnc32)cc1`: 66%.
Next, `COc1ccccc1CNC(=O)C1CCCN(C(=O)c2cnn(-c3ccc(F)cc3)c2-n2cccc2)C1` (configuration not stated): 76%; `Cc1cccc(-n2c(SCC(N)=O)nc3ccccc3c2=O)c1`: 90%.
For `COc1ccc(-c2cc(C(N)=O)on2)c(OC)c1`, the survival was 99%.
With `COc1ccc(CNC(=O)CCS(=O)(=O)c2ccc3c(c2)CC(C)N3C(=O)C2CC2)cc1` (configuration not stated), the survival was 95%.
Consider `Cc1ccccc1NC(=O)Nc1cccs1`, for which the survival is 94%.
Regarding `CCOc1ccc(-c2cn3c(n2)sc2cc(C(=O)NCCCN4CCCCCC4)ccc23)cc1`, the survival is -2% (active).
On to `CCOCCc1nn2c(=O)cc(COC(=O)c3ccc4c(c3)OCO4)nc2s1`, for which the survival is 128%.
As for `CN1CCC(OC(=O)c2ccc(Cl)cc2Cl)CC1`, the survival was 101%.
In the case of `CSc1nc2c(c(=O)[nH]1)C(c1cccc(F)c1F)CC(=O)N2` (configuration not stated), the survival was 111%.
For `CCOC(=O)c1ccc(N2C(=O)c3[nH]nc(-c4ccc(OC)cc4)c3C2c2cccc(O)c2)cc1` (configuration not stated), the survival was 57%.
Next, `Cc1nnnn1CCC(=O)NC(C)c1ccccc1` (configuration not stated): 84%.
Turning to `COc1ccc(-n2nc3cc(C)c(NC(=O)c4ccc(-c5ccc(Br)cc5)o4)cc3n2)cc1`, the survival is 37% (active).
For the molecule `CC(C)c1ccc(OCC(=O)Nc2ccc(S(=O)(=O)Nc3ncccn3)cc2)cc1`, the survival was 75%.
Regarding `Cc1ccc(S(=O)(=O)C(CNC(=O)c2ccc(C(F)(F)F)cc2)c2ccco2)cc1` (configuration not stated), the survival is 130%.
For the molecule `O=C(Nc1ccc(NC(=O)C2CC2)nc1)c1cccc(F)c1`, the survival is 77%.
Consider `COc1cccc(C2c3c(-c4ccccc4O)n[nH]c3C(=O)N2Cc2cccnc2)c1` (configuration not stated), for which the survival was 84%.
For `COc1cccc(CNC(=O)CCc2c(C)nn(-c3ccc(N4CCOCC4)nn3)c2C)c1`, the survival was 100%.
For `CC(C)(C)NC(=O)COc1ccc(CNc2ccc3c(c2)OCCO3)cc1`, the survival was 87%.
Next, `O=S(=O)(c1cccc(S(=O)(=O)N2CCOCC2)c1)N1CCCCCC1`: 91%; `Cc1oc(CSCCSCc2cc(C(=O)O)c(C)o2)cc1C(=O)O`: 94%; `CC(C)Oc1ccc(CN2CCc3nc(Nc4ccc5c(c4)OCCO5)ncc3C2)cc1`: 77%.
Next, `Cc1ccc(NC(c2nnc(-c3ccccc3)o2)c2ccccc2F)c(Cl)c1` (configuration not stated): 85%.
In the case of `O=C1CNC(=O)N1Cc1ccc(F)cc1`, the survival is 108%.
As to `Cc1c(-c2ccccc2)nc2ccccc2c1C(=O)O`, the survival is 95%.
On to `Cc1ccc(NC(=O)C(Cc2ccccc2)NS(=O)(=O)c2ccc3c(c2)c(=O)n(C)c(=O)n3C)cc1` (configuration not stated), for which the survival is 64%.
Turning to `CCOC(=O)C(C)Nc1ncnc2onc(C)c12` (configuration not stated), the survival is 53%.
Turning to `CCc1ccccc1NC(=O)C(C)n1nc(-c2ccc(C)c(C)c2)ccc1=O` (configuration not stated), the survival was 54%.
`Cc1nn(C(=O)c2ccc(Cl)cc2)c(C)c1Sc1ccc(Cl)cc1`: the survival is 51% (active).
